In general, AC50 refers to the concentration at which the activity in the assay is half-maximal.

Molecules are shown by their SMILES. Several values for one entry are separate records, joined by “and”; a condition that tells them apart may be missing. Identical values can stand only once. Results filed as inconclusive are left out. A structure can be active in one record and inactive in another. Activity calls are given as the source filed them. How the source made its calls: active means hit-call score of the fitted dose curve at least 0.9, where 1 is the maximum; inconclusive means response in the unintended direction; inactive means score below 0.9.

A short description of this assay: CCTE_Shafer_MEA_dev_active_electrodes_number: CCTE's Neural Network Formation Assay for Number of Active Electrodes, Shafer Lab (AID 2284040).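 On AC50: potency for loss of active electrodes versus DMSO so lower counts are hits.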 The procedure: CCTE_Shafer_MEA_dev assay is conducted using Axion Biosystems 48 well microelectrode array (MEA) plates and Maestro recording system. Each well of the MEA plate contains a grid of 16 microelectrodes embedded in the culture surface. Electrically active cells, such as neurons, can be cultured over the electrodes, and electrical activity in these cells can be recorded extracellularly. The spontaneous firing of neurons is captured from each electrode on a microsecond timescale providing both temporally and spatially precise data. […] The CCTE_Shafer_MEA_dev assay uses primary cultures of rat cortical neurons. Recordings are made on days post-plating 5, 7, 9 and 12. As these cultures mature over time, neural networks develop functional activity and form cohesive networks in which electrical activity can be highly coordinated. CCTE_Shafer_MEA_dev_active_electrodes_number is 1 of 19 assay components of the CCTE_Shafer_MEA_dev assay. It measures the number of electrodes in a well with a mean firing rate of at least 5 spikes (action potential firings) per minute during a recording in a microelectrode array (MEA) using Axion Biosystems Maestro 768 channel amplifier with the AxIS adaptive spike detector. To collapse across multiple recordings made on days post-plating 5, 7, 9 and 12, the trapezoidal area-under-the-curve of the component is calculated.Data from the assay component CCTE_Shafer_MEA_dev_active_electrodes_number was analyzed into 1 assay endpoint. This assay endpoint, CCTE_Shafer_MEA_dev_active_electrodes_number, was analyzed in the negative analysis fitting direction relative to DMSO as the negative control and baseline of activity. Using a type of functional reporter, gain or loss-of-signal activity can be used to understand electrical activity.
On the day prior to culture, each well was coated thoroughly with 150 uL of 0.05% polyethyleneimine (PEI, Sigma Cat P3143) in 50 mM HEPES (Sigma Cat H7523) at a pH of 8. The plate was incubated at 37C for one hour. PEI was rinsed out with 500 uL of sterile water three times. Plates were stored at 4C until the day of culture. This culture was plated at a seeding density of 1.5 x 10^5 cells/well on a 48-well MEA plate, prepared as described above. Cells were administered via a 25 uL media/laminin ([…]; Sigma Cat L2020-1MG) drop directly onto the microelectrode array, as adding the cells with the laminin results in better attachment than pre-coating with laminin. After 2 hours, an additional 475 uL of cortical media was added and the cells returned to the incubator. Exposure starts at day 0 of plating and is continued over twelve days of network development until the experiment is terminated. Cells are fed with fresh medium on DIV 5 and 9, following the recordings on those days. The entire volume of media in the well is exchanged and any vehicle or compound treatment is renewed. Complete details are found in OP-NHEERL/ISTD/SBB/TJS/2015-03-r0 (available on request, email shafer.tim@epa.gov). Measurement of the electrical activity is non-invasive, and recordings can be made from the same plate over multiple different days of the culture. In cortical neurons, this allows for the measurement of extracellular action potentials over the period during which networks form in the MEA plate.
With `COc1ccc(C(c2ccc(OC)cc2)C(Cl)(Cl)Cl)cc1`, the half-maximal activity concentration (AC50) is 6.74 µM (active).

Turning to `CCOC(=O)CC(SP(=S)(OC)OC)C(=O)OCC` (configuration not stated), the AC50 was 17.1 µM (active) and 6.38 µM (active).

Regarding `CC(C)(C)c1ccc(CSc2cnn(C(C)(C)C)c(=O)c2Cl)cc1`, the AC50 was 0.0031 µM (active).

Turning to `CCOc1cc(Oc2ccc(C(F)(F)F)cc2Cl)ccc1[N+](=O)[O-]`, the AC50 is 4.91 µM (active).

Consider `COP(=S)(OC)Oc1nc(Cl)c(Cl)cc1Cl`, for which the call was inactive.

On to `CCCCOC(=O)c1ccccc1C(=O)OCCCC`, for which the AC50 is 75.1 µM (active).

Consider `CO/C=C(/C(=O)OC)c1ccccc1Oc1cc(Oc2ccccc2C#N)ncn1`, for which the AC50 is 1.52 µM (active) and 1.07 µM (active).

With `CCCCC(CC)COC(=O)c1ccccc1C(=O)OCC(CC)CCCC` (configuration not stated), the AC50 was 15 µM (active) and 7.34 µM (active); the compound was classed as inactive.

On to `C=CCC1=C(C)C(OC(=O)C2C(C=C(C)C)C2(C)C)CC1=O` (configuration not stated), for which the AC50 is 10 µM (active) and 14.8 µM (active).

Turning to `CNC(=O)ON=CC(C)(C)SC`, the compound was classed as inactive.

Take `CCCCNC(=O)OCC#CI`: the AC50 is 3.93 µM (active) and 1.81 µM (active).

Take `CCCCNC(=O)n1c(NC(=O)OC)nc2ccccc21`: the AC50 is 15 µM (active).

For the compound `N#Cc1nn(-c2c(Cl)cc(C(F)(F)F)cc2Cl)c(N)c1S(=O)C(F)(F)F` (configuration not stated), the result was inactive.

In the case of `Cc1c(F)c(F)c(COC(=O)C2C(/C=C(\Cl)C(F)(F)F)C2(C)C)c(F)c1F` (configuration not stated), the AC50 was 10 µM (active).

Turning to `C=CCC1=C(C)[C@@H](OC(=O)[C@@H]2[C@@H](C=C(C)C)C2(C)C)CC1=O`, the AC50 is 6.82 µM (active).

Take `CN(C)C(=S)SSC(=S)N(C)C`: the AC50 was 0.011 µM (active).

Turning to `COP(N)(=O)SC` (configuration not stated), the call was inactive.

Turning to `Cc1ccc(-c2c(Cl)nc(C#N)n2S(=O)(=O)N(C)C)cc1`, the half-maximal activity concentration (AC50) was 39 µM (active).

As for `COC(=O)N(OC)c1ccccc1COc1ccn(-c2ccc(Cl)cc2)n1`, the AC50 was 77 nM (active) and 13.7 nM (active).

In the case of `C=CC1(C)OC(=O)N(c2cc(Cl)cc(Cl)c2)C1=O` (configuration not stated), the half-maximal activity concentration (AC50) was 50 µM (active).

As to `CCNc1nc(Cl)nc(NC(C)C)n1`, the result was inactive.

Source of the values: PubChem BioAssay (EPA / NIEHS).
